Results filed as inconclusive are left out. Unmarked numbers belong to inactive results. Calls follow the shape of the dose curve; as a rule, active = well fitted cell-killing curve with a large enough effect; inconclusive = small, poorly fitted or top-dose-only effect, or effect the other way; inactive = flat fitted curve, though single readings scatter.
system: Tov-21-G; test: Primary qHTS to identify gynecologic anti-cancer compounds using libraries of approved drugs and bioactive compounds (AID 1345084); conditions: Gynecologic cancer cell panel viability, ATPlite luminescence, 48 h; series mostly up to 57.5 µM; activity change, negative = cytotoxicity: at the top concentration; also: nearly all actives have a fitted effect of over 55% in size
Method in brief: (§1)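 ATP-based viability (ATPlite), 1,000 cells/well, 16 h pre-incubation, 48 h compound at 37 C, 5% CO2, 15 min RT before read.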
% is scaled to controls: 0 for no effect and ±100 for the full control effect.

| SMILES | activity change, negative = cytotoxicity |
| --- | --- |
| Cc1cc(CN)cc(C)c1NC(=O)c1ccc(-c2cc(Cl)ccc2Cl)o1 | -0.475% |
| CC(C)c1ccc(NC(=O)C(c2ccccc2)N(C)C(=O)Cc2c[nH]c3ccccc23)cc1 (stereo unspecified) | -0.965% |
| O=C(Nc1cccc(C(F)(F)F)c1)c1ccccc1NCc1ccncc1 | 3.64% |
| Cc1cc(C)c(NC(=O)N(Cc2ccc3c(c2)Cc2ccccc2-3)C2CCCCCC2)c(C)c1 | 2.39% |
| CN(Cc1ccc(C(=O)O)cc1)c1ccc(OCc2c(-c3c(Cl)cccc3Cl)noc2C2CC2)nc1C(F)(F)F | -12.9% |
| Cn1nccc1Nc1nccc(-c2ccn([C@H](CO)c3ccc(Cl)c(F)c3)c(=O)c2)n1 | -18.8% |
| C[N+]1(C)[C@@H]2CC[C@H]1CC(OC(=O)C(O)c1ccccc1)C2 (stereo partly specified) | 3.36% |
| CC1CCN(c2cc(NC(=O)c3ccccc3)ncn2)CC1 | -23.1% |
| CCOc1ccc(-c2nc(-c3cccc4c3CCC4NCCO)no2)cc1OCC (stereo unspecified) | -1.57% |
| CCC(=O)c1cc(-c2ccc(Cl)cc2)n(-c2ccc(S(N)(=O)=O)cc2)c1C | 12.3% |
| COc1cc2nc(-c3cc(F)ccc3O)nc(N[C@@H]3CNC[C@H]3C(C)(C)O)c2cc1OC | -22.5% |
| COc1c(N2CC3CCCNC3C2)c(F)cc2c(=O)c(C(=O)O)cn(C3CC3)c12 (stereo unspecified) | 5.54% |
| COc1ccc(Cl)cc1[C@@]1(F)C(=O)Nc2cc(C(F)(F)F)ccc21 | -25.4% |
| COc1ccc(-c2c(C)c(C(=O)NN3CCCCC3)nn2-c2ccc(Cl)cc2Cl)cc1 | 11.7% |
| C[C@H](NC(=O)C(C)(C)Oc1ccc(C(F)(F)F)cn1)[C@@H](Cc1ccc(Cl)cc1)c1cccc(C#N)c1 | -0.792% |

system: Tov112D; test: as above; conditions: Gynecologic cancer cell panel viability, ATPlite luminescence, 48 h; series mostly up to 57.5 µM; activity change, negative = cytotoxicity: at the top concentration
Method in brief: as §1

| SMILES | activity change, negative = cytotoxicity |
| --- | --- |
| CC(=O)N1CCN([C@H]2CCN(C(=O)N(C)[C@H](C)c3cc(C(F)(F)F)cc(C(F)(F)F)c3)[C@@H](c3ccc(F)cc3C)C2)CC1 | 5.4% |
| Nc1ccc(N)c([N+](=O)[O-])c1 | 21.3% [at 116 µM] |
| C=C1C(=O)O[C@@H]2C[C@@H](C)[C@]34C[C@]5(C(=O)O[C@H]6CC(C)=C([C@H](C)CCCO)[C@H](OC(=O)C(C)CC)[C@H]65)[C@@H](C(C)=C3C[C@@H]12)[C@H]4OC(C)=O (stereo partly specified) | -2.39% [at 25.3 µM] |
| Fc1ccccc1CNCc1ccc(-c2ccnc3[nH]ccc23)cc1 | -8.44% |
| CCCCc1nc(C)c(CC(=S)N(C)C)c(=O)n1Cc1ccc(-c2ccccc2-c2nn[nH]n2)cc1 | 9.57% |
| CNc1nc(-c2ccc3c(N)n[nH]c3c2)cc(N2CC(C(=O)NC3CCCCC3)CCC2C)n1 (stereo unspecified) | -29.2% |
| CC[C@H]1OC(=O)[C@H](C)[C@@H](O[C@H]2C[C@@](C)(OC)[C@@H](O)[C@H](C)O2)[C@H](C)[C@@H](O[C@@H]2O[C@H](C)C[C@H](N(C)C)[C@H]2O)[C@](C)(O)C[C@@H](C)/C(=N/OCOCCOC)[C@H](C)[C@@H](O)[C@]1(C)O | 11.2% |
| C[C@@H](CN1CCC(n2c(=O)[nH]c3cc(Cl)ccc32)CC1)NC(=O)c1ccc2ccccc2c1 | -1.56% |
| CC1=CC(=O)[C@@]2(C(C)C)C[C@@H]12 | -19.3% |
| CN(C)CC(=O)Nc1ccc2[nH]c(=O)c3ccccc3c2c1 | -0.23% |
| C=C1C(=O)O[C@@H]2/C=C(/C)CC3C=C(C[C@H](OC(=O)/C(C)=C\C)[C@@H]12)C(=O)O3 (stereo partly specified) | -8.51% [at 38.5 µM] |
| COc1ccc2c(c1)CN(C(=O)CCN1CCC(Cc3ccccc3)CC1)CCS2 | -18.4% [at 25.3 µM] |
| COc1ccc(-c2nc(-c3cc(C(F)(F)F)cc(C(F)(F)F)c3)n(Cc3ccc(C(N)=O)cc3)c2-c2ccc(OC)cc2)cc1 | -2.38% |
| CNc1cc(OC)c(C(=O)N[C@@H]2CCN(Cc3ccccc3)[C@@H]2C)cc1Cl | -16.9% |
| CC(=O)Nc1ccc(C(=O)Nc2ccccc2N)cc1 | -4.47% [at 25.3 µM] |
| CCOC(=O)CCC(=O)O[C@H]1[C@H](O[C@@H]2[C@@H](C)[C@H](O[C@H]3C[C@@](C)(OC)[C@@H](O)[C@H](C)O3)[C@@H](C)C(=O)O[C@H](CC)[C@@](C)(O)[C@H](O)[C@@H](C)C(=O)[C@H](C)CC2(C)O)O[C@H](C)C[C@@H]1N(C)C (stereo partly specified) | 13.4% |
| C=C(C(=O)O)C1CC2=C(C)C(=O)CC2C(C)CC1O (stereo unspecified) | -12.9% |
| CCC(=O)Nc1cccc(Oc2nc(Nc3ccc(N4CCN(C)CC4)cc3OC)ncc2Cl)c1 | -7.47% |
| Cc1cc(CN)cc(C)c1NC(=O)c1ccc(-c2cc(Cl)ccc2Cl)o1 | 1.62% |
| C=C1C(=O)O[C@@H]2C[C@@]3(C)CCC[C@H](C)C3=C[C@H]12 | -9.81% |
| C=C1C(=O)O[C@@H]2[C@H]1[C@H](O)C[C@]1(C)[C@@H](O)CC=C(C)[C@@H]21 | 8.09% |

— PubChem BioAssay (NCATS)
